# Assay results taken from PMC7862700, “An all-to-all approach to the identification of sequence-specific readers for epigenetic DNA modifications on cytosine”.
# Experiments:
# Test in all cases: DAPPL (digital affinity profiling via proximity ligation, sequencing); 10 mM Tris-HCl pH 7.5, 50 mM NaCl, 1 mM DTT, 4% glycerol, room temperature, 30 min; GST-TFs on glutathione beads, 16-mer random dsDNA library, 0.1% formaldehyde crosslink after washing; high values mean tight binding
# Settings in all cases: protein: recombinant; tags: N-terminal GST; dsDNA, one strand shown
# ETV1 = ETV1 (Homo sapiens, UniProt P50549 1-477)
# Procedure, shortened: (§1)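 Pools were built from human transcription factors expressed in yeast as GST fusions, captured on glutathione beads and DNA-barcoded, along with a tag-only sample. Incubation with 200 nmole of a 16-mer random double-stranded DNA library lasted 30 min at room temperature in Tris/NaCl/DTT/glycerol buffer, and was followed by washing, 0.1% formaldehyde crosslinking, proximity ligation, PCR amplification and Illumina NextSeq500 sequencing. Binding signal is the quotient of each hexamer's read frequency for a factor and its frequency for the tag-only sample.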
# ERF = target: T1, ERF (Homo sapiens, UniProt P50548 1-548)
# T1 sequence: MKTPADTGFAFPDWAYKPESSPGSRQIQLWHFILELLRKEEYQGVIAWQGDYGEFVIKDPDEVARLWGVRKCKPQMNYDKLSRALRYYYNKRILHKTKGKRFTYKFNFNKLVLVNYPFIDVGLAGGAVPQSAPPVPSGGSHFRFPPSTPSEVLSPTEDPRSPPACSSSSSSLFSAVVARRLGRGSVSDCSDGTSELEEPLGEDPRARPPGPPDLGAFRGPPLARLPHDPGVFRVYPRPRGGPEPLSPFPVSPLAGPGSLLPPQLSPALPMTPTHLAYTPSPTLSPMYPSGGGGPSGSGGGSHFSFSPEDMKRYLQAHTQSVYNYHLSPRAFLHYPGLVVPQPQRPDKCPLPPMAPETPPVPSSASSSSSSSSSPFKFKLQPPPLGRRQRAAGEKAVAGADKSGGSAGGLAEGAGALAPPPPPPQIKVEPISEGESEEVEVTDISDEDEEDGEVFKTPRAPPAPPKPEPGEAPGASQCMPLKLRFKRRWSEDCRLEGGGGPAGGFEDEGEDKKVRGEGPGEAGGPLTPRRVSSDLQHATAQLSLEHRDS
# Procedure, shortened: as §1
# ETV3L = target: T2, ETV3L (Homo sapiens, UniProt Q6ZN32 1-361)
# T2 sequence: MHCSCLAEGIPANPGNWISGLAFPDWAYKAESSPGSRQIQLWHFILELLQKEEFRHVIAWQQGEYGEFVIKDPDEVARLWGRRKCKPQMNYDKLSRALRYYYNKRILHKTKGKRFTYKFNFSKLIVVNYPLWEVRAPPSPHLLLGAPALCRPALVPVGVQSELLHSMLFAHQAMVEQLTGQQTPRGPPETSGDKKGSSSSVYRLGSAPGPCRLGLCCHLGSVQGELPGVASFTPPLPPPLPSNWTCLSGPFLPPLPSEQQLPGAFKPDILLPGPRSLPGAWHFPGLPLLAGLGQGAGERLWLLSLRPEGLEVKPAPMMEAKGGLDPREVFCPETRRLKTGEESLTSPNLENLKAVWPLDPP
# Procedure, shortened: as §1
# ETS2 = target: T3, ETS2 (Homo sapiens, UniProt P15036 1-469)
# T3 sequence: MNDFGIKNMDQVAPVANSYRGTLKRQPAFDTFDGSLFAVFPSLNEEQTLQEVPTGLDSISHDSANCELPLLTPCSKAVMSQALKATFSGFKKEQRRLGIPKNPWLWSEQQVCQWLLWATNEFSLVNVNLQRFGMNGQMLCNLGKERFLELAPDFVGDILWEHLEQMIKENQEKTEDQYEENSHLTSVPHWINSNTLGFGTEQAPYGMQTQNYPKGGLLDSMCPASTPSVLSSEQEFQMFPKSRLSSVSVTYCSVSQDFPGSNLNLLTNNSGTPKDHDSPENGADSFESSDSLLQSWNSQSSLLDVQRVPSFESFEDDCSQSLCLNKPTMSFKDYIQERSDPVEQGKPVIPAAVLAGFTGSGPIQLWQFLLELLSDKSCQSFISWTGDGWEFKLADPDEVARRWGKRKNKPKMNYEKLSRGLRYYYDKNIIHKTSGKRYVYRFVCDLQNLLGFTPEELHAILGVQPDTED
# Procedure, shortened: as §1
# SPDEF = target: T4, SPDEF (Homo sapiens, UniProt O95238 1-335)
# T4 sequence: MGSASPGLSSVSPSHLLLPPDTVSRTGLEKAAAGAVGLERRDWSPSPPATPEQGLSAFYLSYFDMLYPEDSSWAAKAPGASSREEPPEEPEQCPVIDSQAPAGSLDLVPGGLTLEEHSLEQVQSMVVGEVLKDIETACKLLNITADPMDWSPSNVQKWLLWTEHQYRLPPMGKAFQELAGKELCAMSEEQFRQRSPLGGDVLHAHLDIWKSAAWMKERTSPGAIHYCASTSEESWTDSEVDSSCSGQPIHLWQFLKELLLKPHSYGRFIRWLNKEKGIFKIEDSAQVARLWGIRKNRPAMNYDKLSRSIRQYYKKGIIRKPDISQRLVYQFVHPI
# Procedure, shortened: as §1
# ETV7 = target: T5, ETV7 (Homo sapiens, UniProt Q9Y603 1-341)
# T5 sequence: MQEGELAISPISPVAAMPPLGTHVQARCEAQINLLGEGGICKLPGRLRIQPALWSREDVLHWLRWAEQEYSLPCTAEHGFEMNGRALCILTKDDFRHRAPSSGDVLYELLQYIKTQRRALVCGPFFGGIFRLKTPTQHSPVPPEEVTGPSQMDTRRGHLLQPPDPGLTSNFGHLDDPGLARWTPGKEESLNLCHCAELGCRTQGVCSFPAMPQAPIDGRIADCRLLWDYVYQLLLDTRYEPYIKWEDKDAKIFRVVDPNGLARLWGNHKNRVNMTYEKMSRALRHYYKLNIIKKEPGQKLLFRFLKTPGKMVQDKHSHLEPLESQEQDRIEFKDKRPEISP
# Procedure, shortened: as §1
# ELF5 = target: T6, ELF5 (Homo sapiens, UniProt Q9UKW6-2 1-255)
# T6 sequence: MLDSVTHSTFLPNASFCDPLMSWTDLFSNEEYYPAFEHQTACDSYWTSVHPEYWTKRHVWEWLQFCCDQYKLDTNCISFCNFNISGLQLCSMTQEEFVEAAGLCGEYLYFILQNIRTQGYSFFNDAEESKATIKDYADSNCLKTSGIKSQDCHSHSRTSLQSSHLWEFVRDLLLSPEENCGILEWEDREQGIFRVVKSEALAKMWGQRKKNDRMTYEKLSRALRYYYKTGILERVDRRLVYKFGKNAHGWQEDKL
# Procedure, shortened: as §1
# ETV3 = target: T7, ETV3 (Homo sapiens, UniProt P41162-2 1-143)
# T7 sequence: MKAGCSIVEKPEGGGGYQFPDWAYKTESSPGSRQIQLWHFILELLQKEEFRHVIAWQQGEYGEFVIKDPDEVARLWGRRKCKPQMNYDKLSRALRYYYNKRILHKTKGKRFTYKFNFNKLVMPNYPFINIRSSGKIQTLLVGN
# Procedure, shortened: as §1
# ETV6 = ETV6 (Homo sapiens, UniProt P41212 1-452)
# Procedure, shortened: as §1
# Chain of ETV6 (P41212 whole entry): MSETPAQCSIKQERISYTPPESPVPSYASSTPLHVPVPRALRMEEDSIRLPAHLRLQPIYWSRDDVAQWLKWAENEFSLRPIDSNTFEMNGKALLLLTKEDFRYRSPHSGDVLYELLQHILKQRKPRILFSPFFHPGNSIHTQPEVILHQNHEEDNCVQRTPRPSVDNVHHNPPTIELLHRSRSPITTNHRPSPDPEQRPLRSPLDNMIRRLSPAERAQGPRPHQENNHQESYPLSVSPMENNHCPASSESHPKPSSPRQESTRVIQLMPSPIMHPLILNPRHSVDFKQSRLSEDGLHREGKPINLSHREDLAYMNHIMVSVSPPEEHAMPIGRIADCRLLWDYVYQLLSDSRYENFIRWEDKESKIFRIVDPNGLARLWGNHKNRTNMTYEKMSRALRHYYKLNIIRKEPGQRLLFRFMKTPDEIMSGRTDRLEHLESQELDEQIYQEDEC
# Chain of ETV1 (P50549 whole entry, the tested form may be a part): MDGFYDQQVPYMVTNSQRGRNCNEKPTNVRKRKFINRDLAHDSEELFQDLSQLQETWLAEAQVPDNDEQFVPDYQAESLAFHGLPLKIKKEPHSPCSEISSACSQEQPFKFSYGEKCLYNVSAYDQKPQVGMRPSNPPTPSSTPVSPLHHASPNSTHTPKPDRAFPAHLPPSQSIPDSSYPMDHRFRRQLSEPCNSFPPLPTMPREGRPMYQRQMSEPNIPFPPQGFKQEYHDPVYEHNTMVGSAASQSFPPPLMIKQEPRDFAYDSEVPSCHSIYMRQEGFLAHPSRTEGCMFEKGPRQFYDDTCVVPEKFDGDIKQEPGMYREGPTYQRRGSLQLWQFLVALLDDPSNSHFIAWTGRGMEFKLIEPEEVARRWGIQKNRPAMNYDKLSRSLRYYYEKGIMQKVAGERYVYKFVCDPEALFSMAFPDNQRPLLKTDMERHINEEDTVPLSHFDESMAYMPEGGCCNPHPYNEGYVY
sequence,measurement,setting,value
CCTTCC,binding signal,ETV1,"2.55 fold enrichment (6-mer frequency, TF over GST control)"
same,binding signal,ERF,"2.26 fold enrichment (6-mer frequency, TF over GST control)"
same,binding signal,ETV3L,"2.48 fold enrichment (6-mer frequency, TF over GST control)"
same,binding signal,ETS2,"2.41 fold enrichment (6-mer frequency, TF over GST control)"
same,binding signal,SPDEF,"2.44 fold enrichment (6-mer frequency, TF over GST control)"
same,binding signal,ETV7,"2.45 fold enrichment (6-mer frequency, TF over GST control)"
same,binding signal,ELF5,"3.65 fold enrichment (6-mer frequency, TF over GST control)"
same,binding signal,ETV3,"2.88 fold enrichment (6-mer frequency, TF over GST control)"
same,binding signal,ETV6,"2.74 fold enrichment (6-mer frequency, TF over GST control)"
